# According to PubChem BioAssay AID493067 (National Center for Advancing Translational Sciences (NCATS), 2011):
# Inconclusive results are not listed. Active and inactive are the calls of the source. The call rests on the fitted dose curve; in most records, active means well fitted activation curve with a large enough effect; inconclusive means small, poorly fitted or top-dose-only effect; inactive means flat fitted curve, though single readings scatter.
# Assay: Confirmation Concentration-Response Assay for qHTS Assay for Epigenetic Modulators
# Settings: murine C127i LDR cells, GFP reporter derepression, 30 h
# Excerpt: NIH Molecular Libraries Screening Centers Network [MLSCN] NIH Chemical Genomics Center [NCGC] MLSCN Grant: 1 X01 MH079860-01 Assay Provider: Elisabeth D. Martinez, University of Texas SW Medical Center NCGC Assay Overview: This assay, used for the primary screen, was employed here to confirm actives identified from the Locus Derepression (LDR) assay (PubChem AID 1865). The LDR assay detects the derepression of a GFP reporter that is stably integrated in a region of the genome of murine c127i mammary cells that is presumably silenced. Compounds that derepress or induce this reporter locus are identified by enumerating GFP positive cells using an Acumen Explorer Ex3 (TTP Labtech) laser-scanning microplate cytometer.
# NCGC Assay Protocol Summary: Three hundred LDR cells in 5 uL per well were dispensed into black, clear-bottom 1536-well plates. Twenty-three nL compound was transferred to the assay plate and cells were incubated 30 hours at 37 C. Medium was removed, cells were washed two times with PBS, and GFP-positive cells were enumerated as fluorescent objects between the sizes of 20 to 120 um width and depth using an Acumen Explorer Ex3 (TTP Labtech) laser-scanning microplate cytometer. For further details, see Johnson, RL, Huang, W, Jadhav, A, Austin, CP, Inglese, J, Martinez, ED (2008). A quantitative high-throughput screen identifies potential epigenetic modulators of gene expression. […]
smiles,measurement,value
O=C1NC(=O)N(CCc2ccc(F)cc2)C(=O)/C1=C/C=C/c1ccccc1,Potency,12.6 µM (active)
